Drawing on PubChem BioAssay AID686978 (National Center for Advancing Translational Sciences (NCATS), 2013), this text covers Potency and activity change, negative = growth inhibition for 47 molecules.

Screen size: about 420,000 compounds; about 64,000 (15%) were called active. A call without a number means that no potency is given here. Roughly 27% stayed inconclusive and do not appear here. This is one part of a sample in which actives are shown more often than they occur. Unmarked numbers belong to inactive results. Calls follow the shape of the dose curve; as a rule, active = well fitted inhibition curve with a large enough effect; inconclusive = small, poorly fitted or top-dose-only effect; inactive = flat fitted curve, though single readings scatter.
Potency is read from the fitted curve at half-maximal effect.

A short description of the assay: qHTS for Inhibitors of human tyrosyl-DNA phosphodiesterase 1 (TDP1): qHTS in cells in absence of CPT. Also: nearly all actives have a fitted effect of over 55% in size. As to conditions: DT40 Tdp1-/- hTDP1 cells, no CPT, ATP luminescence, 48 h; series mostly up to 46.2 µM. The text has this:
Human tyrosyl-DNA phosphodiesterase 1 (TDP1) is a novel repair gene, and we propose to use it as a new target for anticancer drug development. TDP1 is not an essential protein, but under treatment with topoisomerase I poison (camptothecin: CPT), TDP1 works as a critical factor for cell survival. To directly identify novel TDP1 inhibitors active in a cellular environment, we have knocked-out the Tdp1 gene in chicken DT40 cells (Tdp1-/-) and generated a complemented counterpart cells that contains a stable transfection of the human TDP1 gene (Tdp1-/-;hTDP1 cells). For the primary screen, Tdp1-/-;hTDP1 cells will be exposed to small molecules in the presence or absence of CPT, and their growth kinetics will be evaluated after 48 hours by measuring ATP activity. […] The hit compounds will then be evaluated in the presence or absence of CPT using Tdp1-/- cells. […] In tertiary assays, biochemical gel-based assays will be used to assess whether the hit compounds specifically target TDP1.
To this end, we have screened this cell line against the MLSMR in two primary screens. In one screen we add CPT and in the other we screen in the absence of CPT; this AID represents the screen where CPT was absent.
NIH Chemical Genomics Center [NCGC]
NIH Molecular Libraries Probe Centers Network [MLPCN]
Assay Submitter (PI): Yves Pommier, NCI
DT40-hTDP1 cells without 20 nM Camptothecin (add 20 microL of DMSO in 1 L of cell culture medium) were dispensed at 400 cells/5microL/well in tissue culture treated 1536-well white wall/solid bottom assay plates (Greiner Bio-One North America, NC, U.S.A.) using a Multidrop Combi 8 channel dispenser (Thermo Fisher, Waltham, MA, USA). 23 nL compounds and controls were transferred using the pin tool (Kalypsys, San Diego, CA, USA) to the assay plates. The assay plates were then incubated at 37 masculineC for a minimum 48 hr. Three microL of Cell Titer Glo solution was added to the plates and incubated at RT in dark for 30 min. Luminescence was read using ViewLux (Perkin Elmer) with 1 sec exposure slow speed, high gain and 2x binning.
For orientation: Quantitative high-throughput screening tests each substance at several concentrations.
On to `COc1cc(-n2c(=S)[nH]c3ccc(C)cc3c2=O)c(Cl)cc1Cl`, for which the Potency was 18.4 µM (active).

Take `Cc1ccc2c(c1)C1CN(C)CCC1N2C(=O)Cn1nnc(-c2ccccc2F)n1` (configuration not stated): the Potency result was “inactive”.

As to `CCOC(=O)[C@]12Cc3ccccc3[C@H]1N(C1CCCCC1)C(=O)c1cc(OC)ccc12`, the Potency was 3.66 µM (active).

For `CCCCCn1c(=O)c(C(=O)NCc2ccccn2)c(O)c2ccccc21`, the Potency is 20.6 µM (active).

For `CCC1(c2ccccc2)C(=O)NC(=O)N(C)C1=O` (configuration not stated), the Potency result is “inactive”.

With `CC(=C1C(=O)c2ccccc2C1=O)N1CCN(CCN=Cc2c(O)n(C)c(=O)n(C)c2=O)CC1`, the Potency entry was “inactive”.

With `COC(=O)C1=C(c2cccc(OCc3ccccc3)c2)C[C@@H]2CC[C@H]1N2C(=O)NNCc1ccccc1`, the Potency is 10.3 µM (active).

For the molecule `COc1ccc(N=Cc2c(O)n(C)c(=O)[nH]c2=O)cc1`, the Potency result is “inactive”.

As to `CCCCn1c(O)c(C(CC)=NCc2ccco2)c(=O)[nH]c1=O`, the Potency result is “inactive”.

For `CCN1C(=O)C(=Cc2c(C)n(CC(=O)NCC3CCCO3)c3ccccc23)C(=O)N(CC)C1=S` (configuration not stated), the Potency result was “inactive”.

Regarding `COc1ccccc1CNC(=O)Cn1c(=O)oc2cc(Cl)ccc21`, the Potency was 18.4 µM (active).

Regarding `CC(Cc1ccccc1)NC=O` (configuration not stated), the Potency entry was “inactive”.

As for `CC[N+]1(CCOC(=O)C(O)(c2ccccc2)c2ccccc2)CCCCC1`, the Potency result was “inactive”.

Regarding `O=C1NC(=O)N(CCc2ccc(F)cc2)C(=O)/C1=C/C=C/c1ccccc1`, the Potency is 6.51 µM (active).

Consider `COC(=O)C(O)(c1ccc(NC(=O)c2ccco2)c(OC)c1)C(F)(F)F` (configuration not stated), for which the Potency result was “inactive”.

On to `CCOC(=O)c1c(C)c(C(=O)N2CCC3(CC2)OCCO3)c(C)n1CC`, for which the Potency entry is “inactive”.

With `CN1CCc2cc3c(cc2[C@H]1[C@@H]1OC(=O)c2c1ccc1c2OCO1)OCO3`, the Potency result was “inactive”.

On to `CCOCCc1c(O)[nH]c(=S)[nH]c1=O`, for which the Potency entry was “inactive”.

Turning to `Cc1cc(-c2ccc(N)c(C)c2)ccc1N`, the Potency entry is “inactive”.

For the molecule `O=C1NCN(c2ccccc2)C12CCN(C(c1cccs1)c1nnnn1C1CCCCC1)CC2` (configuration not stated), the Potency is 16.4 µM (active).

In the case of `CN(C)S(=O)(=O)c1cc(C(=O)N2CCC(C(=O)O)(c3ccccc3)CC2)ccc1Cl`, the Potency entry is “inactive”.

Take `CCOC(=O)C1(c2ccccc2)CCN(CC(O)c2ccc(NC(C)=O)cc2)CC1` (configuration not stated): the Potency result was “inactive”.

As for `CCCOC(=O)C1C2c3ccccc3C(c3ccccc32)C1C(=O)O` (configuration not stated), the Potency entry is “inactive”.

`O=Cc1cn(Cc2ccc(F)cc2Cl)c2ccccc12`: the Potency was 18.4 µM (active).

Turning to `CCC(=NCCCO)c1c(O)n(-c2ccc(OC)cc2)c(=O)[nH]c1=O`, the Potency result was “inactive”.

In the case of `COc1ccc2cc1Oc1ccc(cc1)C[C@H]1c3cc(c(OC)cc3CCN1C)Oc1c(O)c(OC)cc3c1[C@H](C2)N(C)CC3`, the Potency was 8.2 µM (active).

As for `COc1ccc(NC(=O)N2Cc3ccccc3-n3nncc3C2)cc1`, the Potency entry was “inactive”.

On to `COC(=O)C1=C(c2ccc(OCc3ccccc3)cc2)C[C@@H]2CC[C@H]1N2C(=O)NCc1cccc(F)c1`, for which the Potency is 14.6 µM (active).

On to `CN(C)c1cccc(C(=O)Nc2nc3ccc(S(=O)(=O)NC(C)(C)C)cc3s2)c1`, for which the Potency is 11.6 µM (active).

`CN(C)C(=O)Oc1cc(OC(=O)N(C)C)cc(C(O)CNC(C)(C)C)c1` (configuration not stated): the Potency entry was “inactive”.

For `COC(=O)C1=C(c2cc3ccccc3s2)C[C@@H]2CC[C@H]1N2C(=O)NCCO`, the Potency result was “inactive”.

As for `CNC(=O)N(C)c1nnc(C(C)(C)C)s1`, the Potency result is “inactive”.

As to `COc1cccc(C(c2nnnn2-c2ccc3c(c2)OCCO3)N2CCC3(CC2)C(=O)NCN3c2ccccc2)c1OC` (configuration not stated), the Potency was 16.4 µM (active).

For the molecule `CN1CCN(/N=C/c2c[nH]c3ccccc23)CC1`, the Potency entry was “inactive”.

`CC(CCC(=O)O)C1CCC2C3C(O)C[C@@H]4CC(O)CC[C@@]4(C)C3CC[C@@]12C` (some centres not stated): the Potency result is “inactive”.

Consider `NC(=O)Nc1cccc(C(F)(F)F)c1`, for which the Potency entry is “inactive”.

Regarding `COC1=CC=C2[C@H]3Cc4ccc(OC)c5c4[C@@]2(CCN3C)C1O5` (some centres not stated), the Potency entry is “inactive”.

For the molecule `COc1ccc(-c2nn(CCC#N)cc2C(=O)Nc2ccc(C(C)=O)cc2)cc1`, the Potency entry is “inactive”.

On to `Fc1ccc(C(OCCN2CCN(C/C=C\c3ccccc3)CC2)c2ccc(F)cc2)cc1`, for which the Potency is 6.68 µM (active).

With `COc1ccc(-c2cc(NC=O)c3ncc(-c4cc(OC)c(OC)c(OC)c4)n3c2)c(OC)c1`, the Potency is 0.82 µM (active).

On to `CCCC[N+]1(C)C2CC(OC(=O)C(CO)c3ccccc3)CC1C1OC12` (configuration not stated), for which the Potency result was “inactive”.

As to `Cc1ccc(C)c(NS(=O)(=O)c2ccc(OCC(=O)NCc3cccnc3)cc2)c1`, the Potency entry is “inactive”.

On to `COC(=O)C(c1ccccc1)N1CCCCCC1` (configuration not stated), for which the Potency result was “inactive”.

For `CC1=CC(=O)C2=C(C)C[C@H](O)[C@H]3[C@H](C)C(=O)O[C@@H]3C12` (some centres not stated), the Potency result is “inactive”.

Consider `Nc1ccc([N+](=O)[O-])cc1`, for which the Potency entry was “inactive”.

`CCCCC/C=C\C/C=C\C/C=C\C/C=C\CCCCCC(=O)NCCO`: the activity change, negative = growth inhibition was -2.9% [at 4.12 µM].

Regarding `O=c1[nH]c2ccccc2n1C1CCN(C(c2ccccc2)c2nnnn2Cc2ccccc2)CC1` (configuration not stated), the Potency is 14.6 µM (active).
